The text below walks through data of PubChem BioAssay (EPA / NIEHS).

Read-out in assay [1]: Vascular cell adhesion molecule 1 (VCAM1), VCAM1 (gene 7412)
Description: BSK_hDFCGF_VCAM1: BioMAP Diversity Plus: hDFCGF Assay for Vascular cell adhesion molecule 1 (VCAM1) Biomarker Activity (AID 2283065).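 On AC50: VCAM-1 protein level quantified by ELISA after 24 h chemical exposure.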 Conditions: primary human foreskin fibroblasts; actives raise or lower the signal. The essentials: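 ELISA readout of VCAM-1 on human dermal fibroblast primary cultures, 24 h after chemical exposure. Gain or loss of signal fitted in both directions against DMSO baseline.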

Read-out in assay [2]: Plasminogen activator inhibitor-1 (PAI1), SERPINE1 (gene 5054)
Description: BSK_hDFCGF_PAI1: BioMAP Diversity Plus: hDFCGF Assay for Plasminogen activator inhibitor-1 (PAI1) Biomarker Activity (AID 2283066). As to conditions: primary human foreskin fibroblasts; actives raise or lower the signal. In short, it runs like this:
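PAI-1 levels in human dermal foreskin fibroblasts were quantified by ELISA 24 h after dosing, with gain or loss analysed against DMSO. Overt cytotoxicity was checked by sulforhodamine B total-protein staining in parallel cultures.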

Read-out in assay [3]: Interferon-gamma inducible Protein 10 (IP10), CXCL10 (gene 3627)
Nature of the assay: BSK_KF3CT_IP10: BioMAP Diversity Plus: KF3CT Assay for Interferon-gamma inducible Protein 10 (IP10) Biomarker Activity (AID 2283068). Conditions: primary human keratinocytes with fibroblasts; actives raise or lower the signal. In short, it runs like this: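 Human keratinocyte plus foreskin fibroblast primary co-culture exposed to test chemical for 24 h; IP-10 measured by ELISA. Concentration-response fitted bidirectionally against DMSO control as baseline.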

A short description of assay [4]: BSK_KF3CT_SRB: Viability Assessment in the BioMAP Diversity Plus: KF3CT Assay (AID 2283069).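 Further: read 24 h after compound addition.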 As to conditions: primary human keratinocytes with fibroblasts. The essentials: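 Overt cytotoxicity is assessed as total protein by sulforhodamine B staining in parallel human skin co-cultures at 24 h after dosing. DMSO serves as negative control and baseline.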
Read-out in assay [5]: Interleukin-1 alpha (IL1a), IL1A (gene 3552)
Description: BSK_KF3CT_IL1a: BioMAP Diversity Plus: KF3CT Assay for Interleukin-1 alpha (IL1a) Biomarker Activity (AID 2283070). Conditions: primary human keratinocytes with fibroblasts; actives raise or lower the signal. The essentials:
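Readout is IL-1a level by ELISA, compared bidirectionally with DMSO as baseline. Cells: human keratinocytes co-cultured with foreskin fibroblasts, harvested 24 h post-dose.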

Read-out in assay [6]: TIMP metallopeptidase inhibitor 2 (TIMP2), TIMP2 (gene 7077)
Nature of the assay: BSK_KF3CT_TIMP2: BioMAP Diversity Plus: KF3CT Assay for TIMP metallopeptidase inhibitor 2 (TIMP2) Biomarker Activity (AID 2283071). Conditions: primary human keratinocytes with fibroblasts; actives raise or lower the signal. In short, it runs like this: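 TIMP-2 measured by ELISA at 24 h in human keratinocyte/fibroblast primary co-cultures exposed to chemicals. Both increases and decreases were fitted against DMSO. Parallel cultures were stained with SRB for total protein as an overt-cytotoxicity check.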

Read-out in assay [7]: Transforming growth factor beta 1 (TGFb1), TGFB1 (gene 7040)
Nature of the assay: BSK_KF3CT_TGFb1: BioMAP Diversity Plus: KF3CT Assay for Transforming growth factor beta 1 (TGFb1) Biomarker Activity (AID 2283072). As to conditions: primary human keratinocytes with fibroblasts; actives raise or lower the signal. In short, it runs like this:
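ELISA quantifies TGF-b1 at 24 h post-dose in a primary human skin co-culture of keratinocytes and fibroblasts, with gain or loss judged against DMSO. Parallel SRB total-protein staining flags overt cytotoxicity.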

Read-out in assay [8]: C-C motif chemokine 2 (Homo sapiens) (UniProt P13500)
Description: BSK_KF3CT_MCP1: BioMAP Diversity Plus: KF3CT Assay for Monocyte Chemoattractant Protein 1 (MCP1/CCL2) Biomarker Activity (AID 2283073). As to conditions: primary human keratinocytes with fibroblasts; actives raise or lower the signal. In short, it runs like this:
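ELISA read-out of MCP-1, 24 h post-dose, in primary human skin keratinocytes co-cultured with fibroblasts. Parallel SRB staining monitors cytotoxicity; changes fitted both directions relative to DMSO.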

Read-out in assay [9]: Matrix Metallopeptidase 9 (MMP9), MMP9 (gene 4318)
Nature of the assay: BSK_KF3CT_MMP9: BioMAP Diversity Plus: KF3CT Assay for Matrix Metallopeptidase 9 (MMP9) Biomarker Activity (AID 2283074).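 On AC50: MMP9 protein level quantified by ELISA in the co-culture.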 As to conditions: primary human keratinocytes with fibroblasts; actives raise or lower the signal. In short, it runs like this: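 Values come from bidirectional fitting relative to DMSO of MMP-9 levels, which were measured by ELISA. Measurements were taken 24 h after chemical dosing of a keratinocyte and foreskin fibroblast co-culture.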

Read-out in assay [10]: Intercellular Adhesion Molecule 1 (ICAM1), ICAM1 (gene 3383)
Description: BSK_KF3CT_ICAM1: BioMAP Diversity Plus: KF3CT Assay for Intercellular Adhesion Molecule 1 (ICAM1) Biomarker Activity (AID 2283067). Conditions: primary human keratinocytes with fibroblasts; actives raise or lower the signal. In short, it runs like this: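 Cell-surface ICAM-1 was measured by ELISA 24 h after dosing primary human skin keratinocytes co-cultured with fibroblasts. Parallel SRB staining tracked overt cytotoxicity. Gain or loss of signal was fitted relative to DMSO.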

Molecules are shown by their SMILES. Active and inactive are the calls of the source. How the source made its calls: active means hit-call score of the fitted dose curve at least 0.9, where 1 is the maximum; inactive means score below 0.9.

For the molecule `c1ccc2occc2c1`, the result in assay [1], in [2], in [3], in assay [4], in assay [5] and in [6] was inactive. Moreover, the result in [7], in assay [8] and in assay [9] was inactive.

In the case of `CCCCCCC(C=O)=Cc1ccccc1`, the AC50 in [1] was 32 µM (active); in assay [3] it was 30.5 µM (active). Besides, the outcome in assay [2], in assay [4], in assay [5], in assay [6], in assay [7] and in assay [8] was inactive. In assay [9], the outcome was inactive.

As to `OCC(CO)n1cnc(-c2ccc(F)cc2)c1-c1ccnc(Oc2ccccc2)n1`, in assay [1], the AC50 was 1.8 µM (active). The outcome in assay [2], in [3], in assay [4], in assay [5], in assay [6] and in assay [7] was inactive. Further, the outcome in assay [8] and in assay [9] was inactive.

Take `Cc1cc(SC2=C(O)C[C@@](CCc3ccc(N)cc3)(C(C)C)OC2=O)c(C(C)(C)C)cc1CO`: the result in [1], in assay [2], in assay [3], in assay [4], in assay [5] and in assay [6] was inactive. In addition, the outcome in assay [7], in [8] and in assay [9] was inactive.

As to `COC(=O)[C@H]1[C@H]2C[C@@H]3c4[nH]c5cc(OC)ccc5c4CCN3C[C@H]2C[C@@H](OC(=O)c2cc(OC)c(OC)c(OC)c2)[C@@H]1OC`, the outcome in assay [1], in assay [10], in assay [3], in assay [4], in assay [5] and in [6] was inactive. Moreover, the result in [7], in assay [8] and in assay [9] was inactive.

As to `CN(C)C(=O)NC1(c2ccccc2)CCN(CC[C@@]2(c3ccc(F)c(F)c3)CN(C(=O)c3ccccc3)CCO2)CC1`, the result in assay [1], in assay [2], in assay [3], in [4], in [5] and in assay [6] was inactive. The result in [7], in assay [8] and in assay [9] was inactive.

As to `Cn1cnc2c1c(=O)[nH]c(=O)n2C`, the result in assay [1], in assay [2], in assay [3], in assay [4], in assay [5] and in [6] was inactive. The outcome in [7], in assay [8] and in assay [9] was inactive.

Take `NC=O`: the outcome in assay [1], in assay [2], in assay [3], in assay [4], in assay [5] and in [6] was inactive. The outcome in [7], in assay [8] and in assay [9] was inactive.

Regarding `C#CC(O)C(CC)CCCC` (stereo not given), the outcome in [1], in assay [2], in assay [3], in assay [4], in assay [5] and in assay [6] was inactive. Besides, the result in assay [7], in [8] and in [9] was inactive.

As for `CC1(C)C(=O)NC(=O)N1CO`, the result in assay [1], in [2], in assay [3], in assay [4], in assay [5] and in assay [6] was inactive. Besides, the outcome in assay [7], in assay [8] and in assay [9] was inactive.

As to `O=C(O)c1cccnc1`, the outcome in assay [1], in assay [2], in [3], in assay [4], in assay [5] and in assay [6] was inactive. Moreover, the result in assay [7], in assay [8] and in assay [9] was inactive.

For the molecule `CC(C)c1cccc(C(C)C)c1`, the outcome in [1], in assay [2], in assay [3], in [4], in assay [5] and in assay [6] was inactive. In addition, the result in [7], in assay [8] and in [9] was inactive.

Consider `CCCCc1nc2cccnc2n1Cc1ccc(-c2ccccc2-c2nnn[nH]2)cc1`, for which the outcome in assay [1], in assay [2], in assay [4], in [5], in assay [6] and in assay [7] was inactive. Besides, the outcome in assay [8] was inactive. In addition, the concentration at half-maximal activity (AC50) in [3] was 29.7 µM (active); in assay [9], 0.0268 µM (active).

As to `N[C@@H](Cc1c[nH]c2ccccc12)C(=O)O`, the outcome in [1], in assay [2], in assay [3], in assay [4], in [5] and in assay [6] was inactive. Also, the outcome in assay [7], in [8] and in assay [9] was inactive.

`CCCCCCCCCC[N+](C)(C)[O-]`: the outcome in [1], in assay [2], in assay [3], in assay [4], in assay [5] and in assay [7] was inactive. For the same molecule, the outcome in assay [8] and in assay [9] was inactive. Also, the AC50 in [6] is 0.0209 µM (active).
